Measured values taken from PubChem BioAssay (NCI).
Compounds without any hit were thinned out: in the full panel of roughly 79,000, 15% have a hit. A number with no mark means an inactive call. Active and inactive are the calls of the source. Rule as the data show it: active = growth inhibition above about 70%; inactive = the rest.

Experiment: NCI Yeast Anticancer Drug Screen. Data for the mec2-1 strain (AID 157)
Conditions: S. cerevisiae mec2-1 strain, at 50.0 µM, stronger effect = higher value
Experimental: Growth inhibition of yeast strains with defined genetic alterations is measured as a screen for potential anti-cancer activity. Selected strains with alterations in DNA damage repair or cell cycle control were exposed to compounds and growth inhibition was measured relative to vehicle treated controls. The strain used in this assay is mec2-1

| SMILES | growth inhibition |
| --- | --- |
| O=C(Nc1ccccc1C(=O)N/N=C/c1cccc(O)c1)c1ccccc1 | 24.8% |
| O=C(O)C1CC(O)c2ccccc2C1c1ccccc1 (stereo not given) | -1.15% |
| O=C(CP(=O)(c1ccccc1)c1ccccc1)c1cccc(C(=O)CP(=O)(c2ccccc2)c2ccccc2)c1 | -10.1% |
| O=C1c2cccc3c(Br)ccc(c23)C(=O)N1CCCN1CCOCC1 | 77.7% (active) |
| CC(=O)c1ccc2c(c1)-c1ccc(C(C)=O)cc1-2 | -0.7% |
| S=C([S-])[P+](C1CCCCC1)(C1CCCCC1)C1CCCCC1 | -39.1% |
| CCOC(=O)N(C)Cc1ccc(Cl)cc1 | -1.1% |
| NC(N)=NS(=O)(=O)c1ccc(N=Cc2c3ccccc3nc3ccccc23)cc1 | 99.3% (active) |
| O=C(O)C(=O)/C=C(\O)c1ccc(Br)cc1 | 11.8% |
| N[C@@H]1c2c(Br)sc(Br)c2C(=O)[C@H]1Br | -2.85% |
| Cn1nc(NC(=O)c2cc(N)nn2C)cc1C(=O)Nc1ccc2cc(S(=O)(=O)O)cc(S(=O)(=O)O)c2c1 | -16.7% |
| N#CC1=C(c2ccccc2)C(=C2Nc3ccccc3N2)C2S/C(=C\c3ccccc3)C(=O)N2C1=N (stereo not given) | -12.3% |
| Cc1csc(NC(=O)C2C3CCC(O3)C2C(=O)O)n1 (stereo not given) | -11.2% |
| COc1ccc2c3c([nH]c2c1[N+](=O)[O-])C(C)N(C)CC3 (stereo not given) | 7.5% |
| Cc1ccc2nc(-c3cccc([N+](=O)[O-])c3)c(N=O)n2c1 | 4.35% |
| COC(=O)C1C2OC(C(Br)C2Br)C1C(=O)OC (stereo not given) | -9.5% |
| N#CC1=C2CCCC(C#N)=C2CCC1 | -1% |
| Oc1ccc(C2CCCC2)cc1 | -30.1% |
| CCOC(OCC)C(N)=O | -12.1% |
| CC1(C)OCC(C2OC(C)(C)OC2C(CO)Nc2ccc([N+](=O)[O-])cc2[N+](=O)[O-])O1 (stereo not given) | 21.4% |

| SMILES | growth inhibition |
| --- | --- |
| CNS(=O)(=O)c1ccc(C)cc1 | -6% |
| CCCCSc1nc2c(=O)n(C)c(=O)n(C)c2n1C | 1.15% |
| COc1cccc(/C=C(\C#N)C(=O)c2ccccc2)c1 | 19.6% |
| CN1c2ccccc2Nc2cc(C#N)ccc21 | -8.3% |
| Cc1cccc(C)c1N=Nc1ccc(O)c(CN(C)C)c1 | -14.7% |
| CN(CCO)c1nc(N)cc(=O)[nH]1 | 12.5% |
| CCC1(C)N=C(C(N)=O)c2ncn(N=C(C)C)c2N1 (stereo not given) | -30.2% |
| CCCCCCC(=O)OCC | -3.4% |
| Cc1cc2[nH]c(=O)c(=O)[nH]c2cc1C | 4.05% |
| CCOC(=O)c1cc(C=O)oc1C | -4.2% |
| FC(F)(F)c1ccc(C2SCc3nc4ccccc4n32)cc1 (stereo not given) | -5.4% |
| O=C(C[n+]1cc(Br)cc(Br)c1)c1ccc(Br)cc1 | -0.15% |
| [O-][N+](=Nc1ccc(Sc2ccccc2)cc1)c1ccc(Sc2ccccc2)cc1 | 2.3% |
| COc1ccccc1C(O)C(C)(C)C (stereo not given) | 2.45% |
| C#CCOCCC(C(=O)O)C(=O)O | 5.45% |
| CC(=O)N1c2cc(N=NN(C)C)ccc2NC(=O)CC1C (stereo not given) | -3.05% |
| CN(C/C=C/CN(C)C(=S)Nc1ccccc1)C(=S)Nc1ccccc1 | 13.1% |
| CC(Cc1ccccc1)c1ccccc1 (stereo not given) | 16.2% |
| CN(CCCN)CCCN | -11.2% |
| Cc1cc(C#N)c[n+](C)c1 | -14.3% |
